Reference: PubChem BioAssay AID488890 (Southern Research Specialized Biocontainment Screening …, 2010)
Hit rate of the full screen: of about 320,000 compounds, about 1,300 (0.41%) were called active. Roughly 3% stayed inconclusive and do not appear here. No rule for the calls is given here. Only a sample is shown. Potency and affinity values are given separately.

Assay: growth inhibition of non-replicating M. tuberculosis (AID 488890);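 also: plate controls were DMSO cells for no effect and high antibiotic wells for full effect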
Conditions: Mycobacterium tuberculosis non-replicating, at 25 µM, stronger effect = higher value

Compound	inhibition [%]
Cc1sc(NC(=O)C2CSC3(C)CCC(=O)N23)nc1-c1ccc(F)cc1 (stereo not given)	23.3
CNC(=O)C1CCC(=O)N1Cc1ccccc1Cl (stereo not given)	-5.58
Cc1[nH]c2ccccc2c1CC#N	-7.72
COC(=O)CNC(=O)COC(=O)/C=C/c1cccs1	-8.45
COc1ccc(/C=C2\N=C(C(C)(C)C)OC2=O)c(OC)c1	64.4
CN(C)c1ccc(C=C2C(=O)OC(C)(C(C)(C)C)OC2=O)cc1 (stereo not given)	-8.32
CCN(C[C@H]1N[C@@](C)(C(=O)OC)[C@H]2C(=O)N(C)C(=O)[C@@H]12)C(=O)C1CCCCC1	1.05
CS(=O)(=O)Nc1ccccc1C(=O)NC1CC2CCC1C2 (stereo not given)	-26.9
COc1ccc(NC(=O)Cn2c(=O)n(CC3CCCO3)c(=O)c3cc(OC)c(OC)cc32)cc1OC (stereo not given)	3.8
COC(=O)c1ccccc1OCCOCCOc1cccc2cccnc12	-0.9
O=C(c1ccc(Cl)cc1)N1CCCCC(Sc2nnc(-c3ccc4c(c3)OCO4)o2)C1=O (stereo not given)	17.2
O=C1OCCC1Sc1nnc(-c2ccc3c(c2)OCO3)o1 (stereo not given)	0.17
Cc1ccc(S(=O)(=O)N(C)C)cc1-n1c(SCC(=O)Nc2ccc(F)cc2)nc2ccccc2c1=O	26.8
COC(=O)c1ccccc1OC(=O)c1cc2ccccc2oc1=O	17.4
CC(=O)/C=C\c1ccccc1OC(=O)c1cc2ccccc2oc1=O	18
Cc1ccc(NC(=O)C2(S(=O)(=O)c3ccc(C)cc3)CC2)cc1	7.01
CCCC(=O)Nc1ccc(C(=O)NNC(=S)NC(=O)c2cccs2)cc1	-6.93
CCCCOc1ccc(C(=O)NCC(=O)NNC(=O)c2ccco2)cc1	9.92
COc1ccc(C(=O)NC(=S)NNC(=O)c2ccco2)cc1	78.5
CCCOc1ccc(C(=O)Nc2ccc(NC(=O)c3cccs3)cc2)cc1	-8.66
c1cnc2c(OCc3cn4cccnc4n3)cccc2c1	24.9
CCC(C(=O)NCc1ccco1)N(C(=O)CNS(=O)(=O)c1ccccc1)C1CCCCC1 (stereo not given)	18.4

Compound	inhibition [%]
COc1ccc(-n2c(SCC(=O)O)nnc2-c2ccc(NC(=O)c3ccccc3)cc2)cc1	9.48
COc1ccc(NCc2nnc(-c3ccccc3)o2)cc1	69.4
CCCc1nnc(-c2cc(OC)c(OC)c(OC)c2)o1	7.1
Cc1nnc(SCc2ccc([N+](=O)[O-])cc2)o1	16.4
CC(=O)CSc1nnc(Cc2ccc([N+](=O)[O-])cc2)o1	70.9
CCOc1ccc(-c2nnc(-c3ccc(OC)cc3)o2)cc1	53.7
COc1ccc(-c2ccc(-c3nnc(Cc4ccc(OC)c(OC)c4)o3)cc2)cc1	15.8
COc1ccc(-c2nnc(SCC#N)o2)cc1	65.7
COc1ccc(-c2nnc(SCc3cc(C)cc(C)c3)o2)cc1	42.9
Cn1c(=O)c(=O)n(C)c2cc(S(=O)(=O)N3CCOCC3)ccc21	-6.34
COC(=O)c1cc(S(=O)(=O)NCc2ccccc2Cl)c[nH]1	-3.81
Cc1ccc2c(c1)N(S(=O)(=O)c1ccc(CN3C(=O)c4cccnc4C3=O)cc1)CCO2	15.3
Cn1c(SCc2cccnc2)nc2cccnc21	-20.7
CC/C(=N\N=C1\SC(C)C(=O)N1Cc1ccco1)c1ccccc1 (stereo not given)	32
COc1ccccc1CNC(=O)c1cnn2c(C(F)F)cc(C)nc12	24.9
COc1ccccc1N1CCN(S(=O)(=O)CCNC(=O)C2CC2)CC1	-6.08
COc1ccc(-c2cc(C(F)F)n3ncc(C(=O)Nc4cnn(Cc5ccccc5)c4)c3n2)cc1	-6.39
Cc1cccc(NCc2ccccc2O)c1C	12.1
Fc1ccc(-c2nnc(Cc3nnc(-c4ccc(F)cc4)o3)o2)cc1	-8.26
c1ccc(OCc2nnc(-c3ccccc3)o2)cc1	62.3
O=[N+]([O-])c1ccc(Cc2nnc(-c3ccc(F)cc3)o2)cc1	72.1
c1ccc(CN2CCN(Cc3nnc(-c4ccccc4)o3)CC2)cc1	30.8

Compound	inhibition [%]
Clc1ccccc1OCc1nnc(-c2ccccc2Br)o1	29.1
COc1ccc(OC)c(NCc2nnc(-c3ccccc3)o2)c1	77
O=[N+]([O-])c1ccc(Cc2nnc(-c3ccccc3Cl)o2)cc1	34.9
O=C(Nc1nn(Cc2ccc(Cl)cc2)cc1Br)c1ccc(COc2ccccc2Cl)o1	44.8
CCc1cc(CC)c(/C=N/NC(N)=O)c(CC)c1	6.49
COc1ccc(-n2cnc3sc4c(c3c2=O)CCCC4)cc1	26
CC(C)c1nnc(NC(=O)CN2C(=O)c3ccccc3C2=O)s1	-1.11
Cc1ccc(-n2ncc(C(=O)N3CCN(C(=O)c4ccco4)CC3)c2C2CCN(C(=O)OC(C)(C)C)CC2)cc1C	-1.31
O=C(C1CCC1)N1CCc2cc(S(=O)(=O)NCCCN3CCCCC3)ccc21	-2.13
CCOC(=O)c1c(NC(=O)Nc2ccc(F)cc2)sc2c1CCN(C)C2	0.96
C=CCn1c(O)c(C(CC)=NCCc2c[nH]c3ccccc23)c(=O)[nH]c1=O	18.7
O=[N+]([O-])c1cccc(-c2nnc(C3CC3)o2)c1	8.89
Clc1ccc(-c2nnc(C3CC3)o2)cc1	63
COc1cc(NC(=O)c2ccc(Cl)cc2)c(Cl)cc1NC(=O)c1cccnc1	-8.85
COc1cccc(O)c1CN1CCC(C(=O)Nc2ccc(Oc3cccnc3)cc2)CC1	19.3
Cc1ccccc1CN1CCC(C(=O)Nc2ccc(Oc3cccnc3)cc2)CC1	30.1
CC1Cc2ccccc2N1C(=O)CO/N=C/c1ccccc1OC(F)F (stereo not given)	-12.1
C=CCn1c(O)c(N=NC(=O)C(O)c2ccccc2)c2ccccc21 (stereo not given)	15.4
CC(OC(=O)c1snc(C(=O)NC2CCCCC2)c1N)C(=O)NC1CCCCC1 (stereo not given)	-11.8
CC(OC(=O)c1snc(C(=O)NC2CCCCC2)c1N)C(=O)NC(C)(C)C (stereo not given)	48.2
CCOC(=O)c1snc(C(=O)NC2CCCCC2)c1N	64.4
CC(C)(C)NC(=O)CN(C(=O)c1snc(C(=O)NC2CCCCC2)c1N)c1ccc(F)cc1	-3.77

Compound	inhibition [%]
C/C(=N\NC(=O)C(C)Nc1cccc(Cl)c1)c1ccc([N+](=O)[O-])cc1 (stereo not given)	6.72
Cc1ccc2oc(=O)c3cnn(CC(=O)NCCC(C)C)c3c2c1	-1
COCCN1C(=O)N[C@@H](c2ccccc2)[C@@H](C(=O)OC)[C@H]1C	-23.2
CC(C)NC(=O)C(c1ccc(F)cc1)N(C(=O)CCC(=O)Nc1ccccn1)C1CCCCC1 (stereo not given)	-1.84
O=C1Nc2ccccc2C1Cc1ccccc1 (stereo not given)	24.6
FC(F)(F)c1cc(CO[C@@H]2CCCN[C@@H]2c2ccccc2)cc(C(F)(F)F)c1	63.4
CCOc1ccc(Br)cc1/C=N/NC(=O)c1ccncc1	73.7
COc1ccc(NC(=O)COC(=O)CCCc2c[nH]c3ccccc23)cc1OC	16.1
Cc1ccc(NC(=O)COC(=O)Cc2c[nH]c3ccccc23)cc1C	35.7
Cc1cccc(NC(=O)COC(=O)Cc2c[nH]c3ccccc23)c1C	6.74
O=C(COC(=O)Cc1c[nH]c2ccccc12)Nc1cccc2ccccc12	2.45
COc1ccc(C(=O)NCCc2c[nH]c3ccccc23)cc1	25.8
COc1ccc(CNC(=O)CCc2c[nH]c3ccccc23)cc1	-7.3
CS(=O)(=O)c1ccc(Cl)c(NC(=O)COC(=O)Cc2c[nH]c3ccccc23)c1	-10
CS(=O)(=O)c1ccc(Cl)c(NC(=O)COC(=O)CCc2c[nH]c3ccccc23)c1	74.8
CCc1ccccc1N(C(=O)c1snc(C(N)=O)c1N)C(C(=O)NCC1CCCO1)c1ccc(C)o1 (stereo not given)	37.2
C[C@H]1COC(=O)[C@H](Cc2ccc(F)cc2)C/C=C\C[C@H](CC(=O)NCCO)C(=O)N1	6.21
CCCCN(C(=O)C1CCC1)c1c(N)n(CCC)c(=O)[nH]c1=O	-13.3
COc1cc(OC)c(C2=NOC(C(=O)NCc3cccnc3)C2)cc1Cl (stereo not given)	2.26
COc1ccc(NC(=O)c2coc3ccccc23)cc1OC	48.1
C[C@H](OC(=O)N1CCN(C(c2ccccc2)c2ccccc2)CC1)[C@@H]1O[C@@]2(C)CCC[C@H]1O2	3.49
COCCN1C(=O)c2ccccc2C(C(=O)N2CCN(c3ccccc3)CC2)C1c1ccc(F)cc1 (stereo not given)	30

Compound	inhibition [%]
CC(=O)Nc1ccc(NC(=O)COC(=O)CCCc2c[nH]c3ccccc23)cc1	13.7
NS(=O)(=O)c1cccc(NC(=O)COC(=O)CCCc2c[nH]c3ccccc23)c1	7.86
Cc1ccnc(NC(=O)CCCc2c[nH]c3ccccc23)c1	11.4
COc1cccc(NC(=O)COC(=O)CCCc2c[nH]c3ccccc23)c1	58.5
Cc1ccc(NC(=O)CCc2c[nH]c3ccccc23)nc1	65.6
O=C(COC(=O)c1c[nH]c2ccccc12)Nc1ccc([N+](=O)[O-])cc1	-4.96
COc1ccc2cc(C3CC(c4cccs4)=NN3C(C)=O)c(Cl)nc2c1 (stereo not given)	-4.81
CCCc1nc2c(=O)[nH]c3ccccc3c2o1	-9.47
CCCCc1nc2c(=O)[nH]c3ccccc3c2o1	-16.6
CNCc1ccccc1Sc1cccc(O)c1	-3.89
CNCc1ccccc1Sc1ccc(O)c(O)c1	33.3
O=C(O)COc1ccc2oc3ccccc3c2c1	3.49
CC(=O)Nc1ccc(NC(=O)COc2ccc(-c3ccc(C#N)cc3)cc2)cc1	-7.55
COc1ccc(CCNC(=O)COc2ccc(-c3ccc(C#N)cc3)cc2)cc1	72.4
CC(=O)NCCOc1ccc2oc3ccccc3c2c1	5.68
CC(C)N(Cc1ccccc1)C(=O)CC(=O)N(Cc1ccccc1)C(C)C	6.28
CCc1ccc(-c2cc(C)no2)cc1S(=O)(=O)Nc1cc(C)ccn1	-1.42
CCOC(=O)N1CCN(C(=O)CN(C)S(=O)(=O)c2ccc(Cl)cc2)CC1	-17.1
CSCCC(NC(=O)c1ccco1)C(=O)NC1CCCCCC1 (stereo not given)	-8.42
Cc1cc(Nc2nc3ccccc3nc2Cl)n(-c2ccccc2)n1	8.46
CC(C)(C)NC(=S)NCc1ccco1	-18.9
CC(C)(O)C(=O)NNC(=S)NCc1ccco1	-2.82
